# Records with an inconclusive call do not appear. Entries that show only a call come without a potency. Calls of active or inactive are those of the source. Unless noted, calls come from the whole dose curve; as a rule, active = well fitted curve in the direction sought with a large enough effect; inconclusive = small, poorly fitted or top-dose-only effect, or another doubt; inactive = no such curve, though single readings can be large; an effect the other way counts as inactive or inconclusive.
# How the values were obtained:
# [1] = target: Lysosomal acid glucosylceramidase (Homo sapiens) (UniProt P04062); assay: Glucocerebrosidase-p2 (AID 348; in the data active = potency below about 10 µM; note: potency is the fitted concentration of half-maximal effect); settings: purified GBA, blue fluorogenic substrate, 40 min
# Sequence of Lysosomal acid glucosylceramidase (Homo sapiens) (P04062 whole entry, looked up): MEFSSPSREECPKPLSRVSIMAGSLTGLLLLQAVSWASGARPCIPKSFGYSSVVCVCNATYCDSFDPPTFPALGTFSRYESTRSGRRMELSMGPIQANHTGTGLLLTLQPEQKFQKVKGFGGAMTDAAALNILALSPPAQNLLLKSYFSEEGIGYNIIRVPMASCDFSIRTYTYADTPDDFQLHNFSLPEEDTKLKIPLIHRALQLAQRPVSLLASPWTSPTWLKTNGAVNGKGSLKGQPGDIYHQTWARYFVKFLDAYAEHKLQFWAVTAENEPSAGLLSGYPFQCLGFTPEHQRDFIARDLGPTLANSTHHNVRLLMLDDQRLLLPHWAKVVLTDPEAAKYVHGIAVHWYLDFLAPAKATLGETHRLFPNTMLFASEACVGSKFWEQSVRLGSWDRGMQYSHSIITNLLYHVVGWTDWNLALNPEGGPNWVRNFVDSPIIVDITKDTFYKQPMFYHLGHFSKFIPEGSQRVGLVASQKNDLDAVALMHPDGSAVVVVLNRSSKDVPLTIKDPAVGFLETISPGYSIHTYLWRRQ
# Procedure, shortened: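 Normal human glucocerebrosidase (0.2 nM) with blue fluorogenic substrate (80 uM final) in citrate/phosphate pH 5.9 with 10mM sodium taurocholate, 0.01% tween-20; 40 min RT, NaOH/glycine stop; fluorescence Ex 365/Em 440; AC50 from a titration from 0.6 nM upwards.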
# [2] = AP1 Signaling Pathway (AID 357; active = well fitted curve in either direction with a large enough effect, not every such curve was filed as active;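 note: ME-180 reporter cells stimulated with EGF at its EC50 level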); settings: ME-180 AP-1-bla reporter, EGF-induced, beta-lactamase ratio, 5 h; at 7.69 µM (top of the series) unless noted
# Procedure, shortened: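 Read-out was the 460nm/530nm emission ratio (excitation 405nm) after CCF4 loading for 2.5 hours at room temperature. Cells carried an AP-1-driven beta-lactamase reporter, were stimulated with EC50 EGF plus compound for 5 hours, and AC50 values came from titrations.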
# [3] = target: Cytochrome P450 1A2 (Homo sapiens) (UniProt P05177); assay: p450-cyp1a2 (AID 410; calls by dose curve; note: potency is the fitted concentration of half-maximal effect); settings: recombinant CYP1A2, luciferin-ME demethylation, luminescence; series mostly up to 57 µM
# Sequence of Cytochrome P450 1A2 (Homo sapiens) (P05177 whole entry, looked up): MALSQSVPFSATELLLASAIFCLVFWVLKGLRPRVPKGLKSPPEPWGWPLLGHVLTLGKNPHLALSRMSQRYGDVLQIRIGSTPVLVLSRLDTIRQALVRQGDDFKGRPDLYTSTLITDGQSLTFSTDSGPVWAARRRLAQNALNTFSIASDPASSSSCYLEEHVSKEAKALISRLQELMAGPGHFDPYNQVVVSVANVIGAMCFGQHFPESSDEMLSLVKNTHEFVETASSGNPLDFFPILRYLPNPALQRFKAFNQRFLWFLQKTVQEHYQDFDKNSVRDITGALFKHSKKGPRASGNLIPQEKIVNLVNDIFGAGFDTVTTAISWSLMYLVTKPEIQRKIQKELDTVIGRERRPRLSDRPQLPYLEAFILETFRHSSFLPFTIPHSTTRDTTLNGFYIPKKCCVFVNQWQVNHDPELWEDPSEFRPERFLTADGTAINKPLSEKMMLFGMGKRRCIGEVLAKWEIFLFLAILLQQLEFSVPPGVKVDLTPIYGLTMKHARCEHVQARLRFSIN
# Procedure, shortened: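 Luminescent demethylation readout: Luciferin-ME (100uM, equal to Km) turned over by 20nM CYP1A2 for 60 min at room temperature after NADPH regeneration addition, following 10 min compound preincubation. Normalization used 57 uM furafylline as full inhibition.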
# [4] = NFAT Signaling Pathway (AID 444; active = well fitted curve in either direction with a large enough effect, not every such curve was filed as active;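 note: carbachol stimulus at about its EC50 of 1 µM final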); settings: Jurkat NFAT-bla M1, carbachol, beta-lactamase ratio, 5 h; at 7.69 µM (top of the series) unless noted
# Procedure, shortened: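 Jurkat cells carrying an NFAT-driven β-lactamase reporter and co-transfected muscarinic M1 receptor were treated with compound plus carbachol (1 uM final, an EC50 level) for 5 h at 37 °C. CCF4 loading followed for 1 h at RT; 460/530 nm ratio gave %activity.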
# [5] = Stat Signaling Pathway (AID 446; active = well fitted curve in either direction with a large enough effect, not every such curve was filed as active;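 note: ME-180 cervical cancer cells given 40 pM IL-6 alongside compound; SIE-controlled beta-lactamase reporter measured as 460/530 nm FRET emission ratio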); settings: ME-180 (cervical carcinoma) SIE beta-lactamase reporter, IL-6 stimulated, 5 h; at 7.69 µM (top of the series) unless noted
# Procedure, shortened: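 Overnight-plated ME-180 cells bearing a STAT Inducible Element beta-lactamase reporter; 5 h co-exposure to compound and 40 pM IL-6; values normalized to 300 pM IL-6 and 125 nM JAK inhibitor controls.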
# [6] = target: Glucocorticoid receptor (Homo sapiens) (UniProt P04150); assay: GR-GFP Redistribution (AID 450;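 active = compounds whose dose series gives a full or clear partial fitted curve of increased nuclear translocation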; note: potency is the fitted concentration of half-maximal effect); settings: U2OS GR-GFP nuclear translocation, laser cytometry, 2 h
# Sequence of Glucocorticoid receptor (Homo sapiens) (P04150 whole entry, looked up, the tested form may be a part): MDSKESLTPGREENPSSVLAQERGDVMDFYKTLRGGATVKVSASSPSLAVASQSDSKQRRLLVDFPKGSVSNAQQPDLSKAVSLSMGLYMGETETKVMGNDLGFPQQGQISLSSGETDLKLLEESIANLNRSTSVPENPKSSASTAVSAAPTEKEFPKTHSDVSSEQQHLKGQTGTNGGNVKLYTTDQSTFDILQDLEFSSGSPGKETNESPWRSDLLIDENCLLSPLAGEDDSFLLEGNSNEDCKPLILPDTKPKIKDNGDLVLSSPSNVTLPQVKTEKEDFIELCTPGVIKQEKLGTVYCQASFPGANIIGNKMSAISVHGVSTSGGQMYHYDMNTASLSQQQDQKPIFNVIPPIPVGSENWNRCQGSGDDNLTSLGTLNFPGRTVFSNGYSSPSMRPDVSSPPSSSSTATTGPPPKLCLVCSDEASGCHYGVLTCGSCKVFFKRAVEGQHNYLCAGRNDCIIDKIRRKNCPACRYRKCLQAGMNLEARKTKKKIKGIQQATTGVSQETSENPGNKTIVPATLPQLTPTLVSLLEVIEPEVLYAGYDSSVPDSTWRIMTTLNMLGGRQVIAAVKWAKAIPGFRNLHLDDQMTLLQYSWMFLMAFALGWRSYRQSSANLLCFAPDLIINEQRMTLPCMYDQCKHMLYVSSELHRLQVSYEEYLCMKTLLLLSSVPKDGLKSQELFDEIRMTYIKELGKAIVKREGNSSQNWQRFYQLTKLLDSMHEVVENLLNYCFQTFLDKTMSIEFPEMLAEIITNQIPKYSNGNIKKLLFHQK
# [7] = target: Glucocorticoid receptor (Homo sapiens) (UniProt P04150); assay: GR-EFC Redistribution (AID 451; calls by dose curve; note: potency is the fitted concentration of half-maximal effect); settings: CHO-K1 GR-EFC translocation, beta-gal luminescence, 2 h
# Procedure, shortened: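 CHO-K1 cells stably expressing nuclear-localized β-gal enzyme acceptor and GR fused C-terminally to the enzyme donor fragment; ligand-driven nuclear translocation restores β-gal by complementation. Compounds titrated up to 46 uM final, 2 h at 37 °C; luminescence read.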
# [8] = target: Mitogen-activated protein kinase 10 (Mus musculus) (UniProt Q61831); assay: JNK3 AlphaScreen Assay (AID 530; active = well fitted curve in either direction with a large enough effect, not every such curve was filed as active;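 note: kinase came from lysate of stimulated human HepG2 cells; signal reports phosphorylation of biotinylated GST-cJun 1-79 at Ser73 with 10 µM ATP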); settings: JNK3 lysate, c-Jun phosphorylation; series mostly up to 57.1 µM
# Procedure, shortened: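 Phosphorylation of biotinylated GST-cJun(1-79) at Ser73 is measured by AlphaScreen proximity luminescence. Enzyme is JNK3 in HepG2 lysates activated with interleukin-1beta and tumor necrosis factor alpha; ATP is 10 uM final.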
# [9] = target: 3',5'-cyclic-AMP phosphodiesterase 4B (Homo sapiens) (UniProt Q07343); assay: qHTS Assay for Inhibitors of PDE-IV (AID 607; active = well fitted activation curve with a large enough effect in the main read-out, with a control signal flat, not every such curve was filed as active); settings: HEK293 ACTOne CNG channel cells, membrane potential fluorescence; series mostly up to 22.9 µM
# Sequence of 3',5'-cyclic-AMP phosphodiesterase 4B (Homo sapiens) (Q07343 whole entry, looked up): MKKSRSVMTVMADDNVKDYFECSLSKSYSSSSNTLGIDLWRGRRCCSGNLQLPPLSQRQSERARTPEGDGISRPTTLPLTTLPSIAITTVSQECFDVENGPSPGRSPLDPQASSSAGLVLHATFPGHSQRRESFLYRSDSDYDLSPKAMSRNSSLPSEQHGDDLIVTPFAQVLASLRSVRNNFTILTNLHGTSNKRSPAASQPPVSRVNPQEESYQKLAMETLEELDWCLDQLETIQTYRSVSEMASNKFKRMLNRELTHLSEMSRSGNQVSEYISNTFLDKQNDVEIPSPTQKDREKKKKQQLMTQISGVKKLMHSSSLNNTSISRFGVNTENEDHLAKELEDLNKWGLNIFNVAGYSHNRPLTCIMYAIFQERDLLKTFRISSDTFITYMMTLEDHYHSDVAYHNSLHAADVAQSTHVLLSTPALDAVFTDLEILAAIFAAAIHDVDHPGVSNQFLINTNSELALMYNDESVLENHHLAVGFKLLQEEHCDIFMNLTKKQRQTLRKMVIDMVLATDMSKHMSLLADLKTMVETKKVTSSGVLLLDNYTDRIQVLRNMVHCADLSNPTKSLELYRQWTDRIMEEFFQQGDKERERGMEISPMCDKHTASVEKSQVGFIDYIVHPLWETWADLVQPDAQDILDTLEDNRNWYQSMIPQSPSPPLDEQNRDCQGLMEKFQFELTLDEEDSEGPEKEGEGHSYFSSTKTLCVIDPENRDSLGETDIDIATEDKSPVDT
# Procedure, shortened: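 Live HEK293 cells with a modified cyclic nucleotide-gated (CNG) channel report intracellular cAMP via membrane-potential dye fluorescence (ex 535/em 590 nm). Endogenous PDE-IV was targeted. Compounds were tested at up to 22.9 uM final; RO 20-1724 100 uM served as control.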
# [10] = target: Cytochrome P450 3A4 (Homo sapiens) (UniProt P08684); assay: qHTS Assay for Activators of Cytochrome P450 3A4 (AID 885); settings: recombinant CYP3A4, Luciferin-PPXE luminescence, 60 min; series mostly up to 57.1 µM; note: nearly all actives have a fitted effect of over 65% in size
# Sequence of Cytochrome P450 3A4 (Homo sapiens) (P08684 whole entry, looked up): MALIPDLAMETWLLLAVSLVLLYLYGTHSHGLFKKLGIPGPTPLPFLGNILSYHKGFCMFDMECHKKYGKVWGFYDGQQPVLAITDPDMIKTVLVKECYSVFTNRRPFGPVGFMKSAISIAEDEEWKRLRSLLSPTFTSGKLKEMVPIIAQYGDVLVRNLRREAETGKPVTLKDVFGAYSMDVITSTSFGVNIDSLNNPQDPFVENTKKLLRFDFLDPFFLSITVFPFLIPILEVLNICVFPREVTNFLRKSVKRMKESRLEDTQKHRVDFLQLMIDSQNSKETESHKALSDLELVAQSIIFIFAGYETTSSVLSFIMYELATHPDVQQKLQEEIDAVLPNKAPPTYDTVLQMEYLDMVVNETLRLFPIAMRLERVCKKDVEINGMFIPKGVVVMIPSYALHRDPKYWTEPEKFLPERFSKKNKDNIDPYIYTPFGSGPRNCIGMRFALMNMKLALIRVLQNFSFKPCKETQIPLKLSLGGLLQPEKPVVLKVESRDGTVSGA
# Procedure, shortened: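 Using 20nM recombinant human CYP3A4 in potassium phosphate (200mM), substrate Luciferin-PPXE at 25uM, luminescent luciferin detection followed a 60-min RT NADPH reaction; data scaled to 57 uM ketoconazole.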
# [11] = Primary qHTS for small molecule stabilizers of the endoplasmic reticulum resident proteome: Secreted ER Calcium Modulated Protein (SERCaMP) assay (AID 1508630); settings: SH-SY5Y GLuc-SERCaMP (Gaussia luciferase released on ER calcium loss) secretion, thapsigargin, luminescence; series mostly up to 38.4 µM
# Procedure, shortened: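 The SH-SY5Y reporter protocol was run at 3 concentrations up to 38.3 uM (primary) or 11 concentrations (follow-up): 16 h compound, 100 nM thapsigargin for 4 h, then extracellular luciferase luminescence.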
# [12] = target: Rap guanine nucleotide exchange factor 3 (Homo sapiens) (UniProt O95398); assay: Confirmatory qHTS for antagonist of cAMP-regulated guanine nucleotide exchange factor 3 (EPAC1) (AID 1645880); settings: EPAC1 Rap1B-BODIPY-GDP exchange, fluorescence; series mostly up to 115 µM; note: nearly all actives have a fitted effect of over 55% in size
# Procedure, shortened: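 Released BODIPY-GDP fluoresces less than Rap1-bound BODIPY-GDP; the signal is followed at 480/540 nm at 5-min intervals over 30 min, after 5 min at room temperature. Reactions contain 100 nM EPAC1, 250 nM RAP1B-BODIPY-GDP and 50 uM GDP; results are normalized to ATA and DMSO.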
# [13] = target: Rap guanine nucleotide exchange factor 3 (Homo sapiens) (UniProt O95398); assay: Confirmatory qHTS for agonist of cAMP-regulated guanine nucleotide exchange factor 3 (EPAC1) (AID 1645881); settings: EPAC1 Rap1B BODIPY-GDP exchange fluorescence; series mostly up to 154 µM;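 note: EPAC1 catalysed release of BODIPY-GDP from Rap1B seen as fluorescence loss; nearly all actives have a fitted effect of over 75% in size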
# [14] = target: Rap guanine nucleotide exchange factor 4 (Homo sapiens) (UniProt Q8WZA2); assay: Confirmatory qHTS for agonist of cAMP-regulated guanine nucleotide exchange factor 4 (EPAC2) (AID 1645884); settings: EPAC2 GEF activity, Rap1B-BODIPY-GDP fluorescence; series mostly up to 154 µM;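 note: nucleotide exchange releases bodipy-GDP from Rap1 and this lowers its fluorescence; nearly all actives have a fitted effect of over 65% in size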
# Sequence of Rap guanine nucleotide exchange factor 4 (Homo sapiens) (Q8WZA2 whole entry, looked up): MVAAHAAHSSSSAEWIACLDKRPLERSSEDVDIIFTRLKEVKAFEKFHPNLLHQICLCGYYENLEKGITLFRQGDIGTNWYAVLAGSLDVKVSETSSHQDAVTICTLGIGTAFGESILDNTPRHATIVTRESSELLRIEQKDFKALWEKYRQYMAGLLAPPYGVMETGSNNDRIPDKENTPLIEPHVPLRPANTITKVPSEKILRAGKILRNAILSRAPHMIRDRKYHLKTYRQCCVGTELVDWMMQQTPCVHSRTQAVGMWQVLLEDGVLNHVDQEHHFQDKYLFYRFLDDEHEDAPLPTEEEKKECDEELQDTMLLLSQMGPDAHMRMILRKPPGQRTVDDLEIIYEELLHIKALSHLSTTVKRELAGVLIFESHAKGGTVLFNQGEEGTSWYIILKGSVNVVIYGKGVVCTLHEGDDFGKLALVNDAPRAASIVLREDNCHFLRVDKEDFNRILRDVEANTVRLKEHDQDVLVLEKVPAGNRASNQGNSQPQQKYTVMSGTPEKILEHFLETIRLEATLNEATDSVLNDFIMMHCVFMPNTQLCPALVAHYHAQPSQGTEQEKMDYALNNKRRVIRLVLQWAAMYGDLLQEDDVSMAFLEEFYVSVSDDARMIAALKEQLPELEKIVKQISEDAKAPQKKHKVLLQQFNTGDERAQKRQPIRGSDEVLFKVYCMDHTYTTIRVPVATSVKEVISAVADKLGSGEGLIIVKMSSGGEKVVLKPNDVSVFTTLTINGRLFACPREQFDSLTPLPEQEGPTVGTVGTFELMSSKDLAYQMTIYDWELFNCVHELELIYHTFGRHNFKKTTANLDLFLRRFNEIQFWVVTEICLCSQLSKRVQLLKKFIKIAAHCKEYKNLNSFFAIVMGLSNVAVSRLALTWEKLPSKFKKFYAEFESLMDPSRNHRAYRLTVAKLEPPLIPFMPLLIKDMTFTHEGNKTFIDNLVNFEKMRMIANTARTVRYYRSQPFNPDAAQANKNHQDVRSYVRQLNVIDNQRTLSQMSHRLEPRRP
# [15] = target: Rap guanine nucleotide exchange factor 4 (Homo sapiens) (UniProt Q8WZA2); assay: Confirmatory qHTS for antagonist of cAMP-regulated guanine nucleotide exchange factor 4 (EPAC2) (AID 1645885); settings: EPAC2 Rap1B-BODIPY-GDP exchange fluorescence, biochemical; series mostly up to 114 µM; note: nearly all actives have a fitted effect of over 25% in size
# [16] = target: Cytochrome P450 3A4 (Homo sapiens) (UniProt P08684); assay: qHTS Assay for Inhibitors and Substrates of Cytochrome P450 3A4 (AID 884); settings: recombinant CYP3A4, Luciferin-PPXE luminescence; series mostly up to 57.1 µM; note: potency is the fitted concentration of half-maximal effect; nearly all actives have a fitted effect of over 50% in size
# Procedure, shortened: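 Luminescent readout of luciferin produced by CYP3A4 (20 nM) dealkylation of Luciferin-PPXE, 25 uM (its KM). NADPH-driven reaction ran 60 min at RT after 10 min compound preincubation; data scaled to 57 uM ketoconazole as 100% inhibition.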
# [17] = qHTS Assay for Lipid Storage Modulators (AID 1519; calls by dose curve); settings: Drosophila S3 cells, BODIPY lipid droplet/cell ratio, laser cytometry, cells loaded with oleic acid; for activity change, negative = inhibition: at 57.5 µM (top of the series)
# Procedure, shortened: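 Cells seeded at 5,000 per well were treated with compounds over a concentration series and loaded with oleic acid (400 uM, as added). Lipid droplet fluorescence (488 nm excitation, 500-530 nm channel) was read by laser-scanning cytometry and normalized to 20 uM Triacsin C.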
# [18] = target: Ubiquitin carboxyl-terminal hydrolase 1 (Homo sapiens) (UniProt O94782); assay: Inhibitors of USP1/UAF1: Pilot qHTS (AID 504865); settings: purified USP1/UAF1, Ub-rhodamine cleavage fluorescence; series mostly up to 54.9 µM;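 note: rhodamine fluorescence freed from ubiquitin-rhodamine substrate followed over time; top concentration of the series differs between compounds; nearly all actives have a fitted effect of over 35% in size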
# Sequence of Ubiquitin carboxyl-terminal hydrolase 1 (Homo sapiens) (O94782 whole entry, looked up): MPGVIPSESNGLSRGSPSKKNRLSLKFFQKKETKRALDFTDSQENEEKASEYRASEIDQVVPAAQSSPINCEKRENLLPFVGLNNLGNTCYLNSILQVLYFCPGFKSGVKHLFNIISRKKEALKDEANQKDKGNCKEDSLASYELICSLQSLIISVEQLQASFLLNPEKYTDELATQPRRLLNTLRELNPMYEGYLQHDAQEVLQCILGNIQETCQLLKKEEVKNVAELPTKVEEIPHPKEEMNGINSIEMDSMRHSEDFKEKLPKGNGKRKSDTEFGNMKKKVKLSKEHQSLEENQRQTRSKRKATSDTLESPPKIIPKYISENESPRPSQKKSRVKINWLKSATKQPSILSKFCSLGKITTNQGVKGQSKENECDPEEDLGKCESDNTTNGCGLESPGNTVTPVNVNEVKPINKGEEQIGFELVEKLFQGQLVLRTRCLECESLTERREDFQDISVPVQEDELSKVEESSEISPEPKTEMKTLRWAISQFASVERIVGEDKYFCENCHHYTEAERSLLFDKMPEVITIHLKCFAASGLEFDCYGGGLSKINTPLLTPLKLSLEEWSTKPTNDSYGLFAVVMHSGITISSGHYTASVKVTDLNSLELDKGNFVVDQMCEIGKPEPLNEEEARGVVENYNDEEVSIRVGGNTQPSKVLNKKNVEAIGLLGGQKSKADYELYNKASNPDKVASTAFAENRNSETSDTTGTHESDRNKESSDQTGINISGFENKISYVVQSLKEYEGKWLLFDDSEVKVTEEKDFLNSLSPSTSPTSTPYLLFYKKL
# Procedure, shortened: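 1nM USP1/UAF1 + cpd, 15 min RT; start w/ Ub-Rho 150nM final; kinetic FL 480/540 nm, 6 reads q60 s. Buffer 50mM HEPES pH 7.8, 0.5mM EDTA, 1mM TCEP, 0.01% Tween-20, 0.1 mg/ml BSA.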
# [19] = target: Dual specificity protein kinase CLK4 (Homo sapiens) (UniProt Q9HAZ1); assay: qHTS Assay for Inhibitors of CDC-like Kinase 4 (Kinase-Glo Assay) (AID 1770); settings: recombinant Clk4, Kinase-Glo ATP depletion luminescence; series mostly up to 66.7 µM; note: nearly all actives have a fitted effect of over 65% in size
# Procedure, shortened: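 Readout: Kinase-Glo luminescence from ATP left after a 4.5 h room-temperature reaction of 25 nM Clk4 with 100 uM RS peptide and 1 uM ATP (final). Buffer: 25 mM Tris pH 7.5, 10 mM MgCl2.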
# [20] = target: Dual specificity protein kinase CLK4 (Homo sapiens) (UniProt Q9HAZ1); assay: qHTS Assay for Inhibitors of CDC-like Kinase 4 (ADP-FP Assay) (AID 1795); settings: Transcreener ADP fluorescence polarization; series mostly up to 50 µM;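 note: recombinant human CLK4 phosphorylating RS repeat peptide at 1 µM ATP; nearly all actives have a fitted effect of over 60% in size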
# Procedure, shortened: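 FP readout: Orange Transcreener ADP2 tracer (4 nM) plus ADP antibody, read after 30 min at room temperature. Kinase step: 6.25 nM Clk4, 100 uM RS peptide, 1 uM ATP, pH 7.5, 1 h.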
# [21] = measured here: cell count channel max response
# [22] = measured here: lipid channel max response
structure (smiles),measurement,setting,value
O=c1c(-c2ccc(Cl)cc2)nc2cncnc2n1Cc1ccccc1Cl,Potency,[1],> 11.4 µM (inactive)
same,"activity change, negative = inhibition",[2],8.01% (inactive)
same,Potency,[3],1.26 µM (active)
same,"activity change, negative = inhibition",[4],-29.5% (inactive)
same,"activity, negative = inhibition",[5],13% (inactive)
same,Potency,[6],> 9.22 µM (inactive)
same,Potency,[7],> 46 µM (inactive)
same,Potency,[8],inactive
same,Potency,[9],inactive
same,Potency,[10],inactive
same,outcome,[11],inactive
same,Potency,[12],inactive
same,Potency,[13],inactive
same,Potency,[14],inactive
same,Potency,[15],inactive
CS(=O)(=O)Nc1cccc(-c2ccc3ncnc(NCc4cccnc4)c3c2)c1,Potency,[3],0.316 µM (active)
same,"activity, negative = inhibition",[5],-6% (inactive)
same,Potency,[6],> 46 µM (inactive)
same,Potency,[7],> 46 µM (inactive)
same,Potency,[8],inactive
same,Potency,[9],inactive
same,Potency,[16],0.398 µM (active)
same,Potency,[10],inactive
same,"activity change, negative = inhibition",[17],10.4% (inactive)
same,max response,[17]; [21],2.04%
same,max response,[17]; [22],13.1%
same,Potency,[18],inactive
same,outcome,[11],inactive
COc1ccc(C(=O)N2CCC3(CC2)CN(c2cccc(-c4ccccc4)c2)C3)cc1,Potency,[1],> 11.4 µM (inactive)
same,"activity change, negative = inhibition",[2],-18.9% (inactive)
same,"activity, negative = inhibition",[5],-19.1% (inactive)
same,Potency,[7],> 46 µM (inactive)
same,Potency,[9],inactive
same,outcome,[11],inactive
same,Potency,[12],inactive
same,Potency,[13],inactive
same,Potency,[14],inactive
same,Potency,[15],inactive
COc1ccc(-n2c(=O)c(-c3ccc(Cl)cc3)nc3cnc(N(C)C)nc32)cc1,Potency,[1],> 11.4 µM (inactive)
same,Potency,[3],10 µM (active)
same,Potency,[6],> 9.22 µM (inactive)
same,Potency,[7],> 46 µM (inactive)
same,Potency,[8],inactive
same,Potency,[19],inactive
same,Potency,[20],inactive
same,Potency,[18],inactive
same,outcome,[11],inactive
same,Potency,[12],inactive
same,Potency,[13],inactive
same,Potency,[14],inactive
same,Potency,[15],inactive
N[C@H](C(=O)O)c1ccc(O)c(C(=O)O)c1,Potency,[3],inactive
same,Potency,[6],> 46 µM (inactive)
same,Potency,[8],inactive
same,Potency,[9],inactive
same,"activity change, negative = inhibition",[17],1.32% (inactive)
same,max response,[17]; [21],18.1%
same,max response,[17]; [22],22.5%
same,Potency,[18],inactive
same,outcome,[11],inactive
COc1ccc(Oc2ncc3nc(-c4cc(F)cc(F)c4)c(=O)n(C[C@H]4CCCO4)c3n2)cc1,Potency,[1],> 11.4 µM (inactive)
same,"activity change, negative = inhibition",[2],-5.29% (inactive)
same,"activity change, negative = inhibition",[4],-11.6% (inactive)
same,"activity, negative = inhibition",[5],-0.431% (inactive)
same,Potency,[6],> 9.22 µM (inactive)
same,Potency,[7],> 46 µM (inactive)
same,Potency,[8],inactive
same,Potency,[9],inactive
same,Potency,[20],inactive
same,Potency,[18],inactive
same,outcome,[11],inactive
same,Potency,[12],inactive
same,Potency,[13],inactive
same,Potency,[14],inactive
same,Potency,[15],inactive

# Source: PubChem BioAssay (NCATS)
